# Compounds with a hit are over-represented: about 5.7% of the library has one in this group of screens.
# VP16 counter = VP16 counterscreen qHTS for inhibitors of ROR gamma transcriptional activity; Drosophila S2 Gal4-VP16 UAS-luciferase, luminescence, 20 h; Potency, µM (doses to about 53.6 µM), for the others: top-dose activity, negative = inhibition, actives largely listed as inhibitors; AID 2546, 2010; actives 3.5% (n = 310,000);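 further: Gal4-VP16 expression switched on by copper sulfate through the metallothionein promoter; nearly all actives have a fitted effect of over 50% in size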
# RORg inh = qHTS for inhibitors of ROR gamma transcriptional activity | Drosophila S2 Gal4-RORgamma UAS-luciferase reporter, 20 h | Potency, µM (doses to about 53.6 µM), inactives show top-dose activity change, negative = inhibition, actives largely listed as inhibitors | AID 2551, 2010 | Nuclear receptor ROR-gamma (Mus musculus), P51450 | actives 5.4% (n = 310,000); further: nearly all actives have a fitted effect of over 60% in size
#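 A Gal4/UAS one-hybrid system in insect cells: metallothionein-promoter Gal4–ROR gamma fusion plus Photinus luciferase reporter. Copper sulfate 700 uM final, 20 hr ambient incubation, luminescent detection after 10 min with reagent.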
# B2AR arrestin = qHTS assay of beta-arrestin-biased ligands of beta2-adrenergic receptor | AID 492947, 2010 | beta-arrestin recruitment to beta2AR, cell-based reporter | Potency, µM (series often up to 46.1 µM), without a hit: at the top dose activation, most hits filed as activators | actives 0.02% (n = 330,000) | Beta-2 adrenergic receptor (Homo sapiens), P07550;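 further: 0% = DMSO controls and full agonism = EC100 isoproterenol or metaproterenol; nearly all actives have a fitted effect of over 65% in size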
# Target sequence (P07550 whole entry, looked up): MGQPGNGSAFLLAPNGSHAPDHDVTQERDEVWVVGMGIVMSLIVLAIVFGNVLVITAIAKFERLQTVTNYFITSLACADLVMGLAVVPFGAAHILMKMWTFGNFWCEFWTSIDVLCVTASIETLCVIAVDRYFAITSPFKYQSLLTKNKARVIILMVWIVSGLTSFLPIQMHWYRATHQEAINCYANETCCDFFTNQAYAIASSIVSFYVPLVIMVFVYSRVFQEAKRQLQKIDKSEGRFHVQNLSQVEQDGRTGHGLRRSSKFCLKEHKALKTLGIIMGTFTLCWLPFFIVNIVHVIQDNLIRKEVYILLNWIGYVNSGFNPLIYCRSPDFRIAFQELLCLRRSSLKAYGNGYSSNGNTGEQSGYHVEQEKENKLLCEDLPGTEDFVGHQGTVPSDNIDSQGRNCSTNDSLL
# NPSR antag = qHTS Assay for Antagonists of the Neuropeptide S Receptor: cAMP Signal Transduction | actives 1% (n = 220,000) | Q6W5P4 | Potency, µM (titrated, usually from 38.3 µM), without a hit: top-dose activity change, negative = inhibition, most hits filed as inhibitors | AID 1461, 2008 | CHO-NPSR cells, cAMP TR-FRET, antagonist mode; further: nearly all actives have a fitted effect of over 50% in size
# Starred values were filed as active, the others as inactive; ? = inconclusive; · = no result shown; [ ] = dose if it differs, or a comment. The call rests on the fitted dose curve; in most records, active means well fitted curve in the direction sought with a large enough effect; inconclusive means small, poorly fitted or top-dose-only effect, or another doubt; inactive means no such curve, though single readings can be large; an effect the other way counts as inactive or inconclusive. Unless noted, on the % scale 0 is the no-effect control and ±100 the full control effect; potency means the concentration at half of the fitted maximal effect.
SMILES,VP16 counter,RORg inh,B2AR arrestin,NPSR antag
COC(=O)[C@@H](Cc1c[nH]c2ccccc12)NC(=O)CCC(=O)c1ccc(F)cc1,-1%,11%,-1%,·
Cc1ccc(OCCCCn2ccnc2)c(Cl)c1,?,11µM*,0%,4%[46.1 µM]
O=C(Nc1nnc(COc2ccc(Cl)cc2)s1)c1ccc([N+](=O)[O-])cc1,-7%,6%,0%,-7%[46.1 µM]
CC(C)(C)C(=O)NC(=S)Nc1ccccc1F,?,13µM*,0%,-4%[46.1 µM]
O=[N+]([O-])c1cc([N+](=O)[O-])c2nonc2c1Nc1ccccc1O,-9%,-18%,-1%,·
CN(C)c1ccc(NC(=S)N2CCN(c3ncc(C(F)(F)F)cc3Cl)CC2)cc1,?,10µM*,-1%,6%
NC(=S)NN=C1c2ccccc2-c2ccccc21,4µM*,1.3µM*,?,·
Cc1cc([N+](=O)[O-])cc(/C=N\NC(=O)C2COc3ccccc3O2)c1O (stereo not given),4.5µM*,2.2µM*,0%,6%
CCc1ccc(Nc2n[n+](-c3ccccc3)c(-c3ccc(OCc4ccccc4)cc3)s2)cc1,?,7.9µM*,0%,·
CC(=O)Nc1ccc(NC(=S)NC(=O)C2CCCC2)cc1,0%,15%,0%,·
CCOC(=O)c1ccc(NC(=O)c2cc(C)nc3ccccc23)cc1,0%,?,-1%,·
Cc1cc(C)c2cc(C#N)c(SCC(=O)NCc3ccco3)nc2c1,?,13µM*,0%,0%[46.1 µM]
C/C(CCC(=O)OC[C@@H]1O[C@H](C#Cc2ccccc2)C=C[C@@H]1Oc1ccc(C)cc1)=N/O[C@@H](C)c1cn([C@H]2COC[C@H]2O)nn1,1%[10 µM],1%[10 µM],·,·
O=C(Nc1nccs1)c1cc(-c2ccccn2)nc2c(Cl)cccc12,6.3µM*,5µM*,-1%,·
Cc1nc(NC(=O)COC(=O)c2cccs2)c(Cl)cc1Cl,·,·,-1%,·
O=C1CNC(=S)N1Cc1ccccc1,-2%,-3%,0%,4%
CCOc1ccc(OCCC(=O)OCC(=O)N2CCN(S(=O)(=O)c3ccc(Cl)cc3)CC2)cc1,18µM*,11µM*,-1%,·
CC(C)(C)c1ccc(C(=O)NNC(=S)NCC2CCCO2)cc1 (stereo not given),?,4µM*,0%,6%
CC(Cc1cccs1)NC(=O)Nc1ccccc1 (stereo not given),22%,19%,0%,0%[46.1 µM]
COc1ccc(C(=O)N2CCC3(CC2)CN(C(=O)Nc2cccc(C#N)c2)C3)cc1,-9%,2%,·,·
CCn1c(=O)cc(C(=O)OC)sc1=Nc1ccc(F)c(F)c1,?,22µM*,-1%,-8%[46.1 µM]
CCc1nnc(NC(=O)C2CCCN2C(=O)Nc2ccc(Cl)cc2)s1 (stereo not given),10%,1%,0%,·
COc1ccc2c(c1)C(=O)[C@@H](OC(=O)NCc1ccco1)[C@H](c1ccc(OC)c(Br)c1)O2,2%,0%,·,·
CCCCn1c(N)c(N(CC(C)C)C(=O)COc2cc(C)ccc2Cl)c(=O)[nH]c1=O,·,·,0%,·
Cc1cccc(N2CCN(C(=O)CSCc3c(C)noc3C)CC2)c1C,10µM*,?,0%,-20%[46.1 µM]
SMILES,VP16 counter,RORg inh,B2AR arrestin,NPSR antag
O=c1cc2c(=O)oc3cc(O)c(O)oc3c2c(O)c1O,-21%,-27%,0%,7%
CC(C)C[C@H](NC(=O)[C@@H](Cc1c[nH]c2ccccc12)NC(=O)[C@H](Cc1ccc(O)cc1)NC(=O)[C@H](CO)NC(=O)[C@H](Cc1c[nH]c2ccccc12)NC(=O)[C@H](Cc1cnc[nH]1)NC(=O)[C@@H]1CCC(=O)N1)C(=O)N[C@@H](CCCN=C(N)N)C(=O)N1CCC[C@H]1C(=O)NCC(N)=O,-9%,21%,·,·
COc1ccc(C(=O)CSc2nc(-c3ccccn3)nc(C)c2Cl)cc1,?,2.8µM*,0%,-19%
CCOC(=O)Cn1cc(/C=C/[N+](=O)[O-])c2ccccc21,13µM*,?,0%,-18%
COc1ccc(O[C@H]2C=C[C@@H](c3ccccc3)O[C@@H]2COC(=O)CC/C(C)=N/O[C@@H](C)CN2CCCCc3nc(C)c(C)cc32)cc1,-30%,23%,-1%,16µM*
CCC1S/C(=N/N=C/c2ccco2)N(Cc2ccc(F)cc2)C1=O (stereo not given),0%,26%,0%,9%
COc1ccc(Cl)cc1-c1n[nH]c(=S)n1C1CCCCC1,7.9µM*,4µM*,0%,-20%[46.1 µM]
COc1ccc(-n2c(=O)c(-c3cccs3)nc3cnc(N4CCNCC4)nc32)cc1,10µM*,?,·,·
Cc1cccc2sc(NNC(=O)C3=COCCO3)nc12,13µM*,2.2µM*,0%,13%
CCC(=O)NC(=S)Nc1ccc(-c2nc3ccccc3s2)cc1,?,1.6µM*,0%,-4%[46.1 µM]
Cc1ccc(-c2csc(NC(=O)CSC3=NCCS3)n2)cc1,13µM*,-40%,0%,?
COc1ccc(/C=N/Nc2nccnc2Cl)cc1,?,?,0%,-3%[46.1 µM]
O=C(Nc1ccccc1)N1CCCC2(CCN(C(=O)c3cccc(F)c3)CC2)C1,-5%,-6%,·,·
COc1ccccc1-c1cc(C(=O)N/N=C/c2ccc(C)o2)c2ccccc2n1,·,·,0%,·
O=C1c2ccccc2-c2onc3ccc(NCCCn4ccnc4)c1c23,-23%,13µM*,0%,-29%[46.1 µM]
O=C1c2ccc([N+](=O)[O-])cc2C(=O)N1Cc1cccnc1,-27%,1.3µM*,-2%,·
Cc1ccc(/C=N/NC(=O)C(C)Oc2cccc3ccccc23)o1 (stereo not given),?,16µM*,1%,·
COc1ccc(NC(=O)CCCn2cnc3ccccc3c2=O)cc1,-5%,-5%,0%,·
CCN1CCN(c2cc(C)nc(-c3ccccc3O)n2)CC1,3%,-23%,0%,3%[7.67 µM]
O=C(c1ccc2c(=O)n(Cc3ccc4c(c3)OCO4)c(=S)[nH]c2c1)N1CCCCC1,-6%,?,0%,-28%[46.1 µM]
CCOc1ccc(/C=C/C(=O)c2cc(Br)ccc(=O)c2O)cc1,22µM*,?,4%,-19%
CC(C)COc1ccc(C(=O)CCN2CCCCC2)cc1,11µM*,7.1µM*,4%,-14%[46.1 µM]
Cc1nn(-c2ccccc2)c(Cl)c1/C=C1\SC(=S)NC1=O,-5%,?,0%,10µM*
CCCCC/C=C\C\C=C/C=C/C=C/[C@@H](SCC(N)C(=O)O)[C@@H](O)CCCC(=O)O (stereo not given in full),-6%,-3%,·,·
CCCCCCCc1cc2c(cn1)C(=O)C(C)(OC(C)=O)C(O)=C2Cl (stereo not given),1%,19%,·,·
SMILES,VP16 counter,RORg inh,B2AR arrestin,NPSR antag
CC(=O)c1ccc(N(C)C)cc1,15%,6%,1%,-6%[46.1 µM]
O=C(O)c1ccc(NS(=O)(=O)c2ccsc2C(=O)O)c(O)c1,-4%,-14%,·,·
CCCCn1[nH]c(-c2ccccc2)cc1=O,-5%,-14%,8%,-3%
C#CCCCO/N=C1/C[C@@H](O)[C@@H](O)[C@@H]2[C@@H]3C(=O)N(CC)C(=O)[C@H]3CC[C@@H]12,-4%[10 µM],4%[10 µM],·,·
Cc1cccc(NC(=O)/C(C#N)=C/c2ccc(Cl)cc2)n1,2%,16%,0%,·
COc1ccc(CNc2ccc(C(=O)O)cc2)cc1,0.63µM*,1.3µM*,0%,-2%[46.1 µM]
COc1cc(OC)cc(-c2nnc3n2N=C(c2cc(OC)ccc2OC)CS3)c1,3%,15%,·,·
C/C(=N\NC(=O)c1ccc(Cl)c(Cl)c1)c1ccccn1,0.0028µM*,0.089µM*,-1%,·
CN(Cc1cccc(Cl)c1Cl)C(=O)c1cc(S(=O)(=O)N2CCOCC2)ccc1F,·,·,0%,·
COCCNC(=S)NC1CC2CCCC(C1)N2Cc1cccs1 (stereo not given),-1%,?,-1%,2%[46.1 µM]
O=C(NCc1cccnc1)C12CC3CC(CC(Cl)(C3)C1)C2,19%,25%,0%,·
